# The panel holds about 79,000 compounds, 15% with a hit somewhere; the sample as a whole holds those more often. Activity calls are given as the source filed them. No stated cut-off is given here; in the data, active means growth inhibition above about 70%; inactive means the rest.
# Test: NCI Yeast Anticancer Drug Screen. Data for the rad50 strain (AID 155);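 further: 0% = growth of vehicle-only cultures of the same strain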
# Details: S. cerevisiae rad50 strain growth inhibition; at 5.0 µM (retest, dose inferred, filed as 0.5); stronger effect = higher value
# Method in brief: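 Yeast carrying a defined DNA repair defect were exposed to test compounds, and growth was compared with vehicle-treated controls to give percent inhibition.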
row,Structure (SMILES),growth inhibition
1,CCCC/C=C1/CCC(CN(C)C)C1=O (stereo not drawn),7% (inactive)
2,CCN1CCC(O)(/C=C/c2ccccc2C)C(C(=O)/C=C/c2ccccc2C)C1 (stereo not drawn),8% (inactive)
3,Cc1c(Cl)ccc2c(C(O)CNCc3ccccc3)cc(-c3ccc(Cl)cc3)nc12 (stereo not drawn),44% (inactive)
4,NC1c2ccccc2-c2ccc([N+](=O)[O-])cc21 (stereo not drawn),12% (inactive)
5,CN(C(=O)c1ccccc1)C1(COC(=O)c2ccccc2)CCCCC1,-6% (inactive)
6,CCOC(=O)Nc1cc2c(cc1Br)-c1ccccc1C2O (stereo not drawn),-1% (inactive)
7,O=C(/C=C(/Nc1ccccc1)C(=O)c1ccccc1)c1ccccc1,3% (inactive)
8,Clc1ccc([I+]c2cccs2)cc1,37% (inactive)
9,Oc1ccc(Cc2cccc(Br)c2)c(O)c1,-2% (inactive)
10,Cc1cc(C)nc(CCSS(=O)(=O)O)c1,-4% (inactive)
11,CC1(C)OC2C(COC(c3ccccc3)(c3ccccc3)c3ccccc3)OC(n3cnc4c(N)ncnc43)C2O1 (stereo not drawn),-1% (inactive)
12,Oc1ccc(N=Nc2ccccc2)c(O)c1.Oc1ccc(N=Nc2ccccc2)c(O)c1.[Cu],13% (inactive)
13,O=C(N/C(=C\c1ccc2c(c1)OCO2)c1nc2ccccc2s1)c1ccccc1,19% (inactive)
14,CC1=C(C(=O)Nc2ccccc2C)C(c2ccccc2F)C(C(=O)Nc2ccccc2C)=C(C)N1,1% (inactive)
15,CC(=O)Oc1c2c(c(OC(C)=O)c3c1n(C(C)=O)c1ccccc1n3C(C)=O)n(C(C)=O)c1ccccc1n2C(C)=O,50% (inactive)
16,CCOc1c(N=Nc2ccc(Cl)cc2)c(-c2ccccc2)nn1C(N)=S,3% (inactive)
17,CC(=O)N(C1=CC(=O)c2ccccc2C1=O)c1ccc(Cl)cc1,95% (active)
18,O=C(C1=Cc2ccccc2OC1)N1CCN(c2cccc(Cl)c2)CC1,-1% (inactive)
19,Oc1c(Cl)ccc2cccnc12,97% (active)
20,COc1ccc2c(Cc3cc(Cl)ccc3O)cncc2c1O,-1% (inactive)
21,CC(CCOP(=O)(O)OCCC(C)CC(C)(C)C)CC(C)(C)C (stereo not drawn),-3% (inactive)
22,CC(C)(C)C(=O)CC(=O)C(F)(F)C(F)(F)C(F)(F)F.[Ag],97% (active)
23,Cc1ccc(S(=O)(=O)Nn2c(S)c(C#N)c(-c3ccc([N+](=O)[O-])cc3)c(C#N)c2=O)cc1,25% (inactive)
24,COC1=C(/C(=N/Nc2ccc([N+](=O)[O-])cc2[N+](=O)[O-])c2ccccc2)COC1=O,-2% (inactive)

# Same assay, conditions: S. cerevisiae rad50 strain growth inhibition; at 50.0 µM (retest, dose inferred, filed as 5.0); stronger effect = higher value
row,Structure (SMILES),growth inhibition
1,CCCC/C=C1/CCC(CN(C)C)C1=O (stereo not drawn),60% (inactive)
2,CCN1CCC(O)(/C=C/c2ccccc2C)C(C(=O)/C=C/c2ccccc2C)C1 (stereo not drawn),84% (active)
3,Cc1c(Cl)ccc2c(C(O)CNCc3ccccc3)cc(-c3ccc(Cl)cc3)nc12 (stereo not drawn),95% (active)
4,NC1c2ccccc2-c2ccc([N+](=O)[O-])cc21 (stereo not drawn),-2% (inactive)
5,CN(C(=O)c1ccccc1)C1(COC(=O)c2ccccc2)CCCCC1,3% (inactive)
6,CCOC(=O)Nc1cc2c(cc1Br)-c1ccccc1C2O (stereo not drawn),-3% (inactive)
7,O=C(/C=C(/Nc1ccccc1)C(=O)c1ccccc1)c1ccccc1,77% (active)
8,Clc1ccc([I+]c2cccs2)cc1,97% (active)
9,Oc1ccc(Cc2cccc(Br)c2)c(O)c1,99% (active)
10,Cc1cc(C)nc(CCSS(=O)(=O)O)c1,5% (inactive)
11,CC1(C)OC2C(COC(c3ccccc3)(c3ccccc3)c3ccccc3)OC(n3cnc4c(N)ncnc43)C2O1 (stereo not drawn),80% (active)
12,Oc1ccc(N=Nc2ccccc2)c(O)c1.Oc1ccc(N=Nc2ccccc2)c(O)c1.[Cu],96% (active)
13,O=C(N/C(=C\c1ccc2c(c1)OCO2)c1nc2ccccc2s1)c1ccccc1,98% (active)
14,CC1=C(C(=O)Nc2ccccc2C)C(c2ccccc2F)C(C(=O)Nc2ccccc2C)=C(C)N1,6% (inactive)
15,CC(=O)Oc1c2c(c(OC(C)=O)c3c1n(C(C)=O)c1ccccc1n3C(C)=O)n(C(C)=O)c1ccccc1n2C(C)=O,50% (inactive)
16,CCOc1c(N=Nc2ccc(Cl)cc2)c(-c2ccccc2)nn1C(N)=S,90% (active)
17,CC(=O)N(C1=CC(=O)c2ccccc2C1=O)c1ccc(Cl)cc1,97% (active)
18,O=C(C1=Cc2ccccc2OC1)N1CCN(c2cccc(Cl)c2)CC1,96% (active)
19,Oc1c(Cl)ccc2cccnc12,98% (active)
20,COc1ccc2c(Cc3cc(Cl)ccc3O)cncc2c1O,32% (inactive)
21,CC(CCOP(=O)(O)OCCC(C)CC(C)(C)C)CC(C)(C)C (stereo not drawn),20% (inactive)
22,CC(C)(C)C(=O)CC(=O)C(F)(F)C(F)(F)C(F)(F)F.[Ag],98% (active)
23,Cc1ccc(S(=O)(=O)Nn2c(S)c(C#N)c(-c3ccc([N+](=O)[O-])cc3)c(C#N)c2=O)cc1,59% (inactive)
24,COC1=C(/C(=N/Nc2ccc([N+](=O)[O-])cc2[N+](=O)[O-])c2ccccc2)COC1=O,-6% (inactive)

# From PubChem BioAssay (NCI)
